CYP2C19 act: increases human CYP2C19 enzyme activity; P33261; recombinant CYP2C19, luciferin-H EGE luminescence; stronger effect = higher value; 0 = fully inhibited enzyme, 1 = untreated enzyme; activation factor at 5 µM; 96,000 tested, under 10 active;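 active = activation factor of at least 2 at 5 µM in the primary screen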
Target sequence (P33261 whole entry, looked up): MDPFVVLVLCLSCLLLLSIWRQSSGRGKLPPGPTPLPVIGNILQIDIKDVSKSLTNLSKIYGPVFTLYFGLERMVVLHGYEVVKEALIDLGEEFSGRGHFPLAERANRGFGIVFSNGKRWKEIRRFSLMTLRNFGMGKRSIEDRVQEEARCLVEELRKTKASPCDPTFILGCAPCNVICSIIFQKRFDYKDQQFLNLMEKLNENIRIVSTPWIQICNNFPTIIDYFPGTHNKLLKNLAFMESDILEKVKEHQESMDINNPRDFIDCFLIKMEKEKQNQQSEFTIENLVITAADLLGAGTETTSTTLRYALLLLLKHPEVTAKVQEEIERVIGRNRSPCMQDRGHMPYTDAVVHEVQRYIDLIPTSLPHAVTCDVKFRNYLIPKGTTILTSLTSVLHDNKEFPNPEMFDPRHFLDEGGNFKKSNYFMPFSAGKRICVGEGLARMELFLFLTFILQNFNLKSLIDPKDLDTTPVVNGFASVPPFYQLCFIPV
CYP2C9 inh: blocks human cytochrome P450 2C9; P11712; CYP2C9 Supersomes, luciferin-H conversion, luminescence; inhibition, % at 5 µM; 20% of 96,000 active; AID 777;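 active = blocking of liver enzyme CYP2C9 beyond about 50% at 5 µM, limit read from the data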
CYP2C9 activ: activators of human CYP2C9. activation factor at 5 µM. 1.4% of 96,000 active. AID 1024. recombinant CYP2C9, luciferin-H conversion, luminescence; stronger effect = higher value; factor 1 = untreated enzyme, 0 = blocked. P11712;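 active = activation factor of 2 or more for CYP2C9 at a 5 µM dose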
PostGolgi ctrl: inhibits growth of the yeast control strain; 5% of 98,000 active; efflux-deficient yeast background strain, growth absorbance A615, 16 h; inhibition, % at 10 µM; AID 738
PostGolgi yeast: growth inhibition of a yeast mutant, post-Golgi transport screen | inhibition, % at 10 µM | post-Golgi transport phenotypic cell assay | 0.9% of 98,000 active | AID 739;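 also: yeast cells grown in 1536-well plates; yeast grown about 18 h at 30C before absorbance read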
CYP2C19 inh: human CYP2C19 inhibition; CYP2C19 Supersomes, luciferin-H EGE luminescence, 30 min; inhibition, % at 5 µM; 21% of 96,000 active;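 active = CYP2C19 inhibition above a set limit at 5 µM in the primary screen, cut at about 50% in these data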
Hits are given with their value; – = inactive; · = no result shown. An excerpt weighted towards active compounds, which were near 32% of everything screened. Rule as the data show it, unless noted: active = inhibition above about 30%; inactive = the rest.

SMILES | CYP2C19 act | CYP2C9 inh | CYP2C9 activ | PostGolgi ctrl | PostGolgi yeast | CYP2C19 inh
O=C(c1cccn2c(=O)c3cc4ccccc4cc3nc12)N1CCN(c2ccccc2)CC1 | – | – | – | – | – | –
Cc1ccc(CNC2=NCCCCC2)n1C | – | – | – | – | – | –
CNC(=O)C12CCC(C)(c3nc4cc(C)c(C)cc4nc31)C2(C)C (centres undefined) | – | – | – | – | – | –
O=C(CCN1C(=O)C2C3C=CC(C3)C2C1=O)NCc1cccnc1 (centres undefined) | – | – | – | – | – | 98.1
Cc1ccc(C(=O)c2c(NC(=O)c3ccccc3C)sc(C)c2C)cc1 | – | 78 | – | – | – | –
Cc1[nH]c2ccccc2c1C(=O)CN1CCC2(CC1)OCCO2 | – | – | – | – | – | –
Cc1ccc(S(=O)(=O)NCc2ccco2)c(C)c1C | – | – | 3.5 | – | – | 56.0
Cc1cccc(OC(=O)c2cn(C)nc2C(F)(F)F)c1C | – | – | – | – | – | –
CCOC(=O)C1=C(C)NC(SCC(N)=O)=C(C#N)C1c1ccncc1 (centres undefined) | – | 75 | – | – | – | 82
O=C(Nc1ccccc1N1CCN(C(=O)c2ccc(Cl)cc2)CC1)c1cc2ccccc2o1 | – | 91.8 | – | – | – | 75.1
CCOc1cc(CNC2CCCC2)cc(Cl)c1OCc1ccc(F)cc1 | – | – | – | – | – | 95
N#CC1(Cc2ccccc2Cl)c2ccccc2C=CN1C(=O)c1ccccc1 (centres undefined) | – | 84 | – | – | – | 91
CCN(Cc1ccccc1)S(=O)(=O)c1ccc(S(=O)(=O)N(Cc2ccccn2)Cc2ccco2)cc1 | – | – | – | – | – | –
O=C(Nc1cccc(NC(=O)c2ccccc2[N+](=O)[O-])n1)c1ccccc1[N+](=O)[O-] | – | – | – | – | – | –
Cn1c(=O)c2c(SCC(=O)NCc3ccco3)nc(CC(C)(C)C)nc2n(C)c1=O | – | 51.6 | – | – | – | 59.4
COC(=O)[C@@H](NC(=O)Nc1cccc(OC)c1)C(C)C | – | – | – | – | – | –
COc1cccc(-c2csc(NC(C)=O)n2)c1 | – | – | – | – | – | –
COc1ccccc1S(=O)(=O)Cc1ccc(C(=O)N2CCOCC2)o1 | · | · | · | – | – | ·
Cc1nnc(SCc2ccc(Cl)cc2)n1CC1CCCO1 (centres undefined) | – | – | – | – | – | –
CCN(CC)c1ccc(CNC23CN4CN(CN(C4)C2)C3)cc1 | – | – | – | – | – | –
CCOc1ccccc1NC(=O)NC1(C(=O)N2CCOCC2)CCCCC1 | – | – | – | – | – | –
CC(=O)Nc1ccc(S(=O)(=O)NNC(=O)c2cccc3ccccc23)cc1 | – | 61.8 | – | – | – | –
C=CCn1c(SCC(=O)NC2CCCC2)nc2scc(-c3ccco3)c2c1=O | – | 92.5 | – | – | – | 87.2
CCOC(=O)Cn1nnc2c(sc3nc4c(c(-c5ccc(Cl)cc5)c32)CCC4)c1=O | – | – | – | 34 | – | –
O=[N+]([O-])c1ccc(OC/C=C2\Oc3ccc([N+](=O)[O-])cc3C2N2CCOCC2)cc1 (centres undefined) | – | – | – | 35.2 | – | 70.6
SMILES | CYP2C19 act | CYP2C9 inh | CYP2C9 activ | PostGolgi ctrl | PostGolgi yeast | CYP2C19 inh
CC(C)c1ccc(/C=N/NC(=O)CN(c2cccc(Cl)c2Cl)S(C)(=O)=O)cc1 | – | – | – | – | – | –
CC(Oc1ccc(Cl)cc1Cl)c1nc(-c2ccccn2)no1 (centres undefined) | – | 92 | – | – | – | 96
CCOC(=O)C(NCc1ccco1)(NC(=O)c1ccc(OC)cc1)C(F)(F)F (centres undefined) | – | – | – | – | – | –
CCOC(=O)c1cnn(-c2nc3c(C)cccc3s2)c1C | – | – | – | – | – | –
Cc1onc(-c2c(F)cccc2Cl)c1C(=O)Nc1nc2c(s1)CCCC2 | · | · | · | – | – | ·
Cc1cc(C(=O)CSc2ccc(F)cc2)cc(C)c1OC(=S)N(C)C | – | 81 | – | – | – | 94
O=C(c1cc2ccccc2oc1=O)N1CCN(C(=O)C2CCCO2)CC1 (centres undefined) | – | – | – | – | – | –
CC1=CCC(C(=O)O)C(C(=O)O)C1 (centres undefined) | – | – | – | – | – | –
O=C(CCCn1c(=S)[nH]c2cc3c(cc2c1=O)OCO3)N1CCc2ccccc2C1 | – | 57 | – | – | – | –
Cc1nc2cc(NC(=O)N3c4ccccc4CC3C)ccc2n1C (centres undefined) | – | – | – | – | – | –
COc1cccc(NC(=O)Nc2ccc3c(c2)N(C)C(=O)CS3)c1 | – | – | – | – | – | 65
O=C(NCCN1CCOCC1)c1cc(=O)[nH]c2ccc(Br)cc12 | – | – | – | – | – | –
Cc1ccc(Cn2c(Cc3ccccc3)nc3ccccc32)cc1 | – | – | – | 32.0 | – | –
Cn1cc(C(c2ccccn2)c2cn(C)c3ccccc23)c2ccccc21 | – | 96 | – | 53 | – | –
COc1ccc(S(=O)(=O)Nc2cccc(NC(C)=O)c2)cc1 | – | – | – | – | – | 95
CCCc1nc2oc3c(NCc4ccccn4)ncnc3c2c2c1COC(C)(C)C2 | – | 51.7 | – | – | – | –
Fc1ccccc1CSc1nnc(Cn2cnc3ccccc32)n1-c1ccccc1 | – | – | – | – | – | 83
Oc1ccccc1-c1nc(NCc2ccco2)c2ccccc2n1 | – | – | – | – | – | –
O=C(NCc1ccc(F)cc1)C1CCCN(C(=O)Nc2ccccc2)C1 (centres undefined) | – | – | – | – | – | –
Cc1ccc(Cl)cc1N1CCN(C(c2cccnc2)c2nnnn2C2CCCCC2)CC1 (centres undefined) | – | 93 | – | 37 | – | 98
O=C(CN(C(=O)c1ccccc1Cl)C1CCCCC1)Nc1ccc(Cl)c([N+](=O)[O-])c1 | – | 75 | – | 36 | – | –
CC(Oc1ccc(Cl)cc1Cl)c1nc(-c2ccc(NC(=O)c3cccnc3)cc2)no1 (centres undefined) | – | 96 | – | – | – | 64
Cc1ccc(CNC(=O)C2CCN(S(=O)(=O)N3CCOCC3)CC2)cc1 | – | – | – | – | – | –
CCCCN(CC)S(=O)(=O)c1ccc(C(=O)Nc2nnc(-c3ccccc3Cl)o2)cc1 | – | 68.8 | – | – | – | –
O=c1c2c3nc4ccccc4nc3n(/N=C/c3ccco3)c2ncn1CCC1=CCCCC1 | – | 58 | – | · | · | 55
COc1ccccc1C/C(N)=N/OC(=O)c1cccc([N+](=O)[O-])c1 | – | – | 2.4 | – | – | –
Cc1nn(C(C)(C)C)c(OC(=O)c2ccco2)c1Sc1ccccc1 | – | 61.4 | – | 35.5 | – | –
Cc1cc2cc(C)c3nnc(SCC(=O)N4CCc5ccccc54)n3c2cc1C | – | – | – | – | – | –
Cc1cc(C)nc(NC(=O)CSc2nc3ccccc3s2)n1 | – | – | – | – | – | –
CN1CCN(C2=C(Cl)C(=O)N(c3ccc(Cl)c(Cl)c3)C2=O)CC1 | – | – | – | – | – | 79

Assay outcomes from PubChem.
